Results reported in PubChem BioAssay AID652154 (Broad Institute, 2013).
About 4,200 (1.2%) of roughly 360,000 compounds were called active. The list comes from a sample in which actives are over-represented; it also holds similar structures and randomly drawn compounds. A number with no mark means an inactive call.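 How the source made its calls: active means mean replicate inhibition at least 60% with every replicate also reaching 60%; inconclusive means only one of the two criteria is met; inactive means mean below 60% and not all replicates reaching 60%.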

Assay: PAX8 transcriptional activity inhibition in RMG-I – RMG-I cells, luciferase, single concentration, primary screen (AID 652154);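 further: luciferase light reporting Pax8 driven TPO promoter activity; plate controls were median of neutral control wells for no effect and mitoxantrone controls for full effect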
Conditions: RMG-I TPO-luciferase reporter, SteadyGlo, 24 h; at 12.6 µM; active compounds read high

In order of rising inhibition:
1. O=C(Nc1ccccn1)C1CCN(S(=O)(=O)c2ccccc2)CC1  -150%
2. C[C@@H]1CN([C@H](C)CO)C(=O)Cc2cc(NC(=O)CCCN(C)C)ccc2O[C@@H]1CN(C)Cc1ccc(Oc2ccccc2)cc1  -19.4%
3. Cn1cnc(CCNC(=O)C[C@H]2CC[C@@H]3[C@H](COC[C@@H](O)CN3C(=O)Nc3ccc(Cl)cc3)O2)c1  -17.8%
4. O=C(C[C@H]1CC[C@@H]2[C@H](COC[C@H](O)CN2C(=O)c2ccc3c(c2)OCO3)O1)NC1CCC1  -16.6%
5. C[C@H](CO)N1C[C@H](C)[C@H](CN(C)CC2CC2)Oc2ccc(NC(=O)c3ccncc3)cc2C1=O  -14.7%
6. COCC#Cc1ccc2c(c1)O[C@@H](CN(C)Cc1cccnc1)[C@@H](C)CN([C@H](C)CO)S2(=O)=O  -14.2%
7. C[C@H](CO)N1C[C@H](C)[C@@H](CN(C)S(=O)(=O)c2cn(C)cn2)Oc2ccc(NS(=O)(=O)c3cn(C)cn3)cc2C1=O  -10.4%
8. Cc1ccccc1S(=O)(=O)N1CC[C@H]2[C@H](CO)Nc3ccc(-c4cccc(F)c4)cc3[C@H]21  -9.62%
9. C/C=C/c1cnc2c(c1)C(=O)N([C@H](C)CO)C[C@H](C)[C@@H](CN(C)C(=O)c1cccc(F)c1)O2  -7.23%
10. COC(=O)[C@@]1(Cc2ccc(F)cc2)[C@H]2c3cc(C(=O)N(C)C)n(CCc4c[nH]c5ccc(OC)cc45)c3C[C@H]2CN1C(=O)c1ccccc1  -3.55%
11. O=C(C[C@@H]1CC[C@H]2[C@@H](COC[C@@H](O)CN2S(=O)(=O)c2cccc(Cl)c2)O1)N1CCCCC1  -3.53%
12. CC(=O)Nc1ccc2c(c1)C(=O)N(C)[C@@H]1CC[C@H](CC(=O)NCc3ccccc3)O[C@H]1CO2  -2.89%
13. CCCN1C[C@@H](C)[C@@H](OC)CN(C)C(=O)c2ccc(NC(=O)c3ccc(F)cc3)cc2OC[C@@H]1C  -1.32%
14. COC(=O)[C@@]1(Cc2ccc(F)cc2)[C@H]2c3cc(C(=O)N4CCCC4)n(C[C@H](O)CO)c3C[C@H]2CN1C(=O)c1ccccc1  0.0525%
15. CN1c2ccc(Br)cc2[C@H]2[C@H](CCN2S(=O)(=O)c2ccccc2)[C@@H]1CO  0.611%
16. COc1ccccc1NC(=O)N[C@H]1C=C[C@@H](CC(=O)N[C@@H](C)c2ccccc2)O[C@@H]1CO  4.41%
17. CCC1Oc2ccccc2N(CC(=O)NCCCN2CCN(CC)CC2)C1=O (stereo unspecified)  5.58%
18. CC(C)(C)OC(=O)NCCCCCNC(=O)c1nc[nH]c1C(=O)NCc1ccccc1  8.72%
19. CN1CCCCC(NC(=O)C(C)(C)C)C1=O (stereo unspecified)  8.76%
20. C[C@H](O)C#Cc1ccc2c(c1)O[C@@H](CN(C)Cc1cncnc1)[C@H](C)CN([C@H](C)CO)S2(=O)=O  8.97%
21. CCOC(=O)c1ccc(NC(=O)c2nc[nH]c2C(=O)N[C@@H](CCCCNC(=O)OC(C)(C)C)C(=O)OC(C)(C)C)cc1  11.1%
22. C[C@@H]1CN([C@@H](C)CO)S(=O)(=O)c2ccc(/C=C/c3ccccc3)cc2O[C@H]1CN(C)Cc1ccccc1  11.4%
23. Cc1cccc(NC(=O)C2CCN(S(=O)(=O)c3cccc4cccnc34)CC2)c1  11.9%
24. O=C(Nc1c(Cl)c(C2CC2)nn1-c1ccccc1)C(Cl)(Cl)Cl  12.8%
25. COc1ccccc1CCn1cnc(-c2ccccc2)c1C(C)C  14.5%
26. COc1ccccc1NC(=O)N1C[C@H]2[C@@H](c3ccccc31)[C@@H](CO)N2C(=O)C1CCCC1  14.9%
27. Cc1c(C)n(Cc2ccc(Cl)cc2)c2ccc(C(=O)NCCCN3CCOCC3)cc12  15.4%
28. Cc1noc(C)c1S(=O)(=O)Nc1ccc2c(c1)C(=O)N([C@H](C)CO)C[C@@H](C)[C@@H](CN(C)Cc1ccccc1)OCCCC[C@@H](C)O2  15.9%
29. C[C@H](O)C#Cc1ccc2c(c1)O[C@H](CN(C)Cc1cncnc1)[C@H](C)CN([C@@H](C)CO)S2(=O)=O  19.4%
30. CCC(=O)Nc1ccc2c(c1)OC[C@H](C)N(C(=O)Cc1cccnc1)C[C@@H](C)[C@@H](OC)CN(C)C2=O  19.9%
31. C[C@H](CO)N1C[C@H](C)[C@@H](CN(C)S(=O)(=O)c2ccc(F)cc2)Oc2ccc(NC(=O)CCCCCC(=O)Nc3ccccc3N)cc2CC1=O  26.9%
32. C[C@@H]1CN([C@H](C)CO)S(=O)(=O)c2ccc(/C=C/c3ccccc3)cc2O[C@@H]1CN(C)Cc1ccccc1  31%
33. C[C@@H]1CN([C@H](C)CO)S(=O)(=O)c2ccc(C#CC3CCCC3)cc2O[C@@H]1CN(C)Cc1cccnc1  31.1%
34. COc1ccccc1-c1ccc2c(c1)[C@H]1[C@H](CCN1S(=O)(=O)c1ccccc1)[C@@H](CO)N2  48.7%

In the case of CN1CCN(CCCNC(=O)c2ccc(/C=C3\Oc4ccccc4N(Cc4ccc(Cl)cc4)C3=O)cc2)CC1, the inhibition is reported as 100% (active).
For COc1ccccc1C#Cc1ccc2c(c1)O[C@@H](CN(C)Cc1cncnc1)[C@H](C)CN([C@@H](C)CO)S2(=O)=O, the inhibition was 74.3% (active).
For COc1ccccc1C#Cc1ccc2c(c1)O[C@H](CN(C)Cc1cccnc1)[C@@H](C)CN([C@H](C)CO)S2(=O)=O, the inhibition was 70% (active).
For C[C@@H]1CN([C@@H](C)CO)S(=O)(=O)c2ccc(/C=C/c3ccccc3)cc2O[C@H]1CN(C)Cc1cccnc1, the inhibition was 68.6% (active).
With COC(=O)[C@@]1(Cc2ccc(OC)cc2)[C@H]2c3cc(C(=O)N4CCCC4)n(Cc4ccc(OC(F)(F)F)cc4)c3C[C@H]2CN1C(=O)c1ccccc1 the inhibition was 77% (active).
For Cc1ccc(NC(=O)c2nc[nH]c2C(=O)N[C@@H](CCCCNC(=O)OC(C)(C)C)C(=O)OC(C)(C)C)cc1, the inhibition was 64% (active).
For Cc1ccnc(NC(=O)C2CCN(S(=O)(=O)c3c(C)c(C)cc(C)c3C)CC2)c1, the inhibition was 74.9% (active).
